Compounds with a hit are over-represented: about 2.4% of the library has one in this group of screens.
NadD inh: inhibitors of S. aureus NadD, primary screen, biochemical, colorimetric, uHTS; Nicotinate-nucleotide adenylyltransferase NadD (Staphylococcus aureus N315); purified NadD enzyme, colorimetric absorbance read-out; inhibition, % at 20 µM; hit rate 0.78% among 360,000; in the data active = inhibition above about 26%
PREPL inh: PREPL enzyme inhibitors, primary screen, biochemical, fluorescence polarization. recombinant PREPL, fluorescence polarization activity-based probe. Prolyl endopeptidase-like (Homo sapiens), Q4J6C6. hit rate 0.68% among 320,000. inhibition, % at 5.96 µM
Rpn11 inh: Rpn11 (PSMD14) deubiquitinase inhibitors, primary screen, biochemical, fluorescence polarization, uHTS; 26S proteasome non-ATPase regulatory subunit 14 (Homo sapiens), O00487; human 26S proteasome, Ub4-pepOG fluorescence polarization; 20S core pre-blocked with epoxomicin; inhibition, % at 20 µM; hit rate 0.59% among 360,000;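 active = inhibition at 20 µM, scaled to each plate's controls, above about 33%, limit read from the data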
PP1 inh: PP1-alpha phosphatase inhibitors, primary screen, counter-screen for PP5 inhibitor project, biochemical, fluorescence, OMFP substrate, single point; hit rate 0.9% among 320,000; purified PP1alpha; AID 2235, 2010; Serine/threonine-protein phosphatase PP1-alpha catalytic subunit (Homo sapiens), P62136; inhibition, % at 6.7 µM;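 active = inhibition above the mean inhibition of all tested compounds plus 3 SD, computed separately for each screening campaign, cut at about 15% in these data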
PP5 inh: PP5 phosphatase inhibitors, primary screen, biochemical, fluorescence | Serine/threonine-protein phosphatase 5 (Homo sapiens), P53041 | purified PP5c, OMFP substrate fluorescence | inhibition, % at 6.7 µM | hit rate 0.18% among 320,000 | AID 1987, 2009;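 active = inhibition above the campaign's mean inhibition across all tested compounds plus 3 SD, cut at about 9.5% in these data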
Target sequence (P53041 whole entry, looked up): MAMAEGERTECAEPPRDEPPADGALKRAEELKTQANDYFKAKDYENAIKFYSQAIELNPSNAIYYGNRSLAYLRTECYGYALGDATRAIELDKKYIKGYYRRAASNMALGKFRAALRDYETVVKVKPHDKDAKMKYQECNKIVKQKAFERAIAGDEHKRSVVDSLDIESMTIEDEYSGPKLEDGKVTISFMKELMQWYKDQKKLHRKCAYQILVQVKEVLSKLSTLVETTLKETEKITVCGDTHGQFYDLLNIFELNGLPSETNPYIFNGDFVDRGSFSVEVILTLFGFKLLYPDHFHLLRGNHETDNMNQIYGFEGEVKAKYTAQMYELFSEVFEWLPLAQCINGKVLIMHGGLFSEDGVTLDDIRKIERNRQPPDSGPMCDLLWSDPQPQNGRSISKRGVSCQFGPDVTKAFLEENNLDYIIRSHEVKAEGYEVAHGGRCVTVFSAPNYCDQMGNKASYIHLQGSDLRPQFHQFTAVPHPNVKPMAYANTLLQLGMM
PREPL confirm: human PREPL enzyme inhibitors, confirmation, biochemical, fluorescence polarization; hit rate 67% among 2,000; shares compounds with PREPL inh; inhibition, % at 5.96 µM; recombinant PREPL, fluorescence polarization activity probe; AID 2803, 2010
Hits are given with their value. Cut-off read from the data, not from the text of the source, unless noted: active = inhibition above about 43%; inactive = the rest.

For COc1ccc(/C=C2/SC(=S)N(CC(=O)O)C2=O)cc1OCc1ccc(Cl)cc1 the results were NadD inh inactive, PREPL inh 66.1, Rpn11 inh inactive, PP1 inh inactive, PP5 inh inactive and PREPL confirm 66.5.
`COc1ccc(OC)c(-c2nn(-c3ccccc3)cc2C(=O)NC2(C)CCS(=O)(=O)C2)c1` (centres undefined) gave NadD inh inactive and Rpn11 inh inactive.
For COCCNC(=O)/C(C#N)=C/c1c(N2CCN(c3ccc(OC)cc3)CC2)nc2c(C)cccn2c1=O the results were NadD inh inactive, PREPL inh 54, Rpn11 inh inactive, PP1 inh inactive, PP5 inh inactive and PREPL confirm 49.
`Fc1ccc(C(CCNCc2ccccn2)c2ccc(Cl)cc2)cc1` (centres undefined) gave NadD inh inactive, PREPL inh inactive, Rpn11 inh inactive, PP1 inh inactive and PP5 inh inactive.
Screening COCCCNc1nc2ccccc2nc1NS(=O)(=O)c1cc(Cl)ccc1Cl returned NadD inh inactive, PREPL inh inactive, Rpn11 inh inactive, PP1 inh inactive and PP5 inh inactive.
Screening O=C(NC(Cc1ccccc1)C(=O)O)/C(=C/c1ccc(F)cc1)NC(=O)c1ccccc1 (centres undefined) returned NadD inh inactive, PREPL inh inactive, Rpn11 inh inactive, PP1 inh inactive and PP5 inh inactive.
O=C(O)C/C(=C\c1cccc(NC(=O)c2ccccc2Cl)c1)c1nc2ccccc2s1 was read as NadD inh inactive, PREPL inh inactive, Rpn11 inh inactive, PP1 inh inactive and PP5 inh inactive.
`COCCCNc1c2c3c(cccc3[nH]c1=O)C(=O)c1ccccc1-2` gave NadD inh inactive, PREPL inh 112, Rpn11 inh inactive, PP1 inh inactive, PP5 inh inactive and PREPL confirm 113.
For Cc1ccc(CN2CCSCC2)cc1 the results were NadD inh inactive, PREPL inh inactive, Rpn11 inh inactive, PP1 inh inactive and PP5 inh inactive.
C/C(=N\Nc1nc2ccccc2[nH]1)c1ccc2c(c1)OCO2 was read as NadD inh inactive, PREPL inh 47, Rpn11 inh inactive, PP1 inh inactive, PP5 inh inactive and PREPL confirm 44.
O=C(c1ccccc1)N1CCN(c2ccc(NCc3ccc4c(c3)OCO4)cc2)CC1 was read as NadD inh inactive, PREPL inh 74, Rpn11 inh inactive, PP1 inh inactive, PP5 inh inactive and PREPL confirm 53.
CCN1CCN(c2cc(C)c3cc(NC(=O)CCC(=O)N4CCN(c5ccccc5)CC4)ccc3n2)CC1 was read as NadD inh inactive, PREPL inh 49, Rpn11 inh inactive, PP1 inh inactive, PP5 inh inactive and PREPL confirm 47.
Cc1c(NS(=O)(=O)c2cc(C(=O)NC(C)c3ccccc3)ccc2Cl)c(=O)n(-c2ccccc2)n1C (centres undefined) was read as NadD inh inactive and Rpn11 inh inactive.

From PubChem
